In PubChem BioAssay (EPA / NIEHS):
Several values for one entry are separate records, joined by “and”; a condition that tells them apart may be missing. Equal values may be shown once. Inconclusive results are not listed. Activity calls are given as the source filed them. How the source made its calls, unless noted: active means hit-call score of the fitted dose curve at least 0.9, where 1 is the maximum; inconclusive means response in the unintended direction; inactive means score below 0.9.

Key:
[1] = Tanguay_ZF_120hpf_CFIN_legacy: (Legacy) Oregon State University Tanguay Lab 120 Hour Post-fertilization zebrafish Assay for Caudal Fin Malformation (AID 2283649)
Method in brief: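 Dechorionated 5D wild-type zebrafish, static exposure 6–120 hpf, 28C, sealed and dark, 0.64% v/v DMSO final. Binary fin-malformation call at 120 hpf, brightfield; gain of signal vs DMSO baseline.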

[2] = Tanguay_ZF_120hpf_CIRC_legacy: (Legacy) Oregon State University Tanguay Lab 120 Hour Post-fertilization zebrafish Assay for Circulatory Malformation (AID 2283651)
Method in brief: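 Binary circulatory malformation call at 120 hpf by brightfield imaging of zebrafish larvae; chorion removed at 4 hpf, static exposure from 6 hpf in sealed dark plates at 28C, final DMSO 0.64%; non-mortality endpoints skipped if embryo died.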

[3] = Tanguay_ZF_120hpf_SWIM_legacy: (Legacy) Oregon State University Tanguay Lab 120 Hour Post-fertilization zebrafish Assay for Swim Bladder Malformation (AID 2283654);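 further: swim bladder malformation in each larva scored yes or no under brightfield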
Method in brief: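 Tropical 5D embryos dechorionated at 4 hpf; 1 embryo/well from 6 hpf; static, sealed, dark exposure at 28C until 120 hpf; final DMSO 0.64%; 5uM trimethyltin chloride positive control; swim bladder defect recorded yes/no; dead embryos not scored.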

[4] = Tanguay_ZF_120hpf_TRUN_legacy: (Legacy) Oregon State University Tanguay Lab 120 Hour Post-fertilization zebrafish Assay for Truncated Body (AID 2283655)
Method in brief: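 Whole-embryo zebrafish screen: dechorionated 5D embryos, static exposure 6–120 hpf, 28C, sealed foil-covered plates, 0.64% DMSO. Binary truncation call; gain of signal versus DMSO baseline.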

[5] = system: Thyroperoxidase (TPO), gene 54314; assay: CCTE_Simmons_AUR_rTPO: CCTE's Amplex UltraRed Assay for Thyroperoxidase (TPO) Inhibition, Simmons Lab (AID 2283662);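 on AC50: potency for loss of signal meaning inhibition of peroxidase activity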
Method in brief: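 Cell-free peroxidase activity assay using rat thyroid gland microsomes with excess H2O2 (300 uM) and 25 uM Amplex UltraRed. Compounds tested from 5 nM to 87.5 uM; fluorescence measured after 30 min at 37C, analysed relative to DMSO baseline.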

[6] = CCTE_Simmons_CellTiterGLO_HEK293T: Viability Assessment in CCTE's Assays for Thyroperoxidase (TPO) Inhibition, Simmons Lab (AID 2283665);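 on AC50: cells exposed to compound for 24 h before readout; actives reduce ATP signal below DMSO vehicle meaning cytotoxicity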
Method in brief: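 Luciferase-coupled ATP content after 24 h exposure gives viability; 8-point series from 5 nM to 87.5 uM final in 0.5% DMSO. Human HEK293T cells, 1% FBS medium, three biological replicates, dichlone positive control.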

[7] = Tanguay_ZF_120hpf_ActivityScore_legacy: (Legacy) Oregon State University Tanguay Lab 120 Hour Post-fertilization zebrafish Assay Score for Activity (AID 2283742);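 on AC50: dechorionated Tropical 5D wild-type zebrafish embryos held singly per well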
Method in brief: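 Dechorionated 5D embryos, one per well, static exposure 6–120 hpf, 28C, sealed and dark; final DMSO 0.64% (vol/vol). Brightfield binary scoring of mortality plus 18 endpoints; gain-of-signal fit versus DMSO baseline.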

[8] = Tanguay_ZF_120hpf_PIG_legacy: (Legacy) Oregon State University Tanguay Lab 120 Hour Post-fertilization zebrafish Assay for Pigmentation Malformation (AID 2283650)
Method in brief: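 Brightfield scoring of pigmentation malformation at 120 hpf, recorded as binary present/absent per larva. Exposure: dechorionated 5D wild-type embryos, one per well, static from 6 hpf at 28C, final DMSO 0.64% (vol/vol). Dead embryos not scored.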

[9] = Tanguay_ZF_120hpf_NC_legacy: (Legacy) Oregon State University Tanguay Lab 120 Hour Post-fertilization zebrafish Assay for Notochord and Tail Malformation (AID 2283656)
Method in brief: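 Binary scoring of notochord distortion by brightfield microscopy; embryos dying were not scored. Wild-type Tropical 5D embryos, chorion removed, exposed singly and statically from 6 to 120 hpf, 28C, sealed, 0.64% DMSO.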

[10] = Tanguay_ZF_120hpf_TR_legacy: (Legacy) Oregon State University Tanguay Lab 120 Hour Post-fertilization zebrafish Assay for Touch Response (AID 2283667)
Method in brief: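 Binary touch-response call at 120 hpf, analysed as gain of signal versus DMSO baseline. Wild-type 5D larvae, static exposure at 28C, 0.64% DMSO final; 5uM trimethyltin chloride as positive control.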

[11] = CCTE_Padilla_ZF_144hpf_TERATOSCORE: (Legacy) CCTE's 144 Hour Post-fertilization zebrafish Assay Teratoscore, Padilla Lab (AID 2283679; active means hit-call score of the fitted dose curve at least 0.9, where 1 is the maximum; inactive means score below 0.9;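 on AC50: zebrafish embryos with chorions exposed by immersion from 6-8 hpf to 5 dpf with daily renewal; teratogenicity score from eye scoring of death hatching and malformations at 144 hpf; higher score means more developmental defects relative to DMSO baseline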)
Method in brief: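 Larvae scored by eye at 144 hpf for death, hatching and malformations after a day in clean Hanks'. Before that, daily-renewed exposure at 80 uM (0.4% DMSO, 26C) from roughly 6-8 hpf through 5 dpf, 4 embryos per chemical.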

[12] = STM_H9_OrnithineISnorm_perc: Stemina devTOX quickPredict H9 human embryonic stem cell (hESC)-based Assay for Ornithine (ORN) Metabolite Biomarker, Normalized (AID 2283712; active means hit-call score of the fitted dose curve at least 0.9, where 1 is the maximum; inactive means score below 0.9;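 further: ornithine released into spent medium during last day measured by mass spectrometry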)
Method in brief: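 Ornithine in spent medium from the last 24 h of a 72 h exposure, deproteinised and quantified by UPLC-HRMS against an isotope-labelled internal standard, expressed relative to 0.1% DMSO. Pluripotent H9 cells; compound refreshed every 24 h.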

[13] = STM_H9_CystineISnorm_perc: Stemina devTOX quickPredict H9 human embryonic stem cell (hESC)-based Assay for Cystine (CYSS) Metabolite Biomarker, Normalized (AID 2283713; active means hit-call score of the fitted dose curve at least 0.9, where 1 is the maximum; inactive means score below 0.9)
Method in brief: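 Cystine in spent media from the last 24 h of a 72 h H9 hESC exposure (daily re-dosing), measured by UPLC-HRMS. Values normalized to isotopic internal standard, then to 0.1% DMSO; viability via CellTiter-Fluor.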

[14] = STM_H9_OrnCyssISnorm_ratio: Stemina devTOX quickPredict H9 human embryonic stem cell (hESC)-based Assay for Ornithine (ORN):Cystine (CYSS) Ratio (AID 2283714)
Method in brief: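 UPLC-HRMS of spent media: ORN/CYSS ratio of internal-standard-normalized percentages, DMSO (0.1%) baseline. Pluripotent H9 hESCs, 72h exposure, daily re-dosing with fresh media; last 24h media collected.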

[15] = system: Thyroperoxidase (TPO), gene 445522; assay: CCTE_Simmons_GUA_TPO: CCTE's Guaiacol Assay for Thyroperoxidase (TPO) Inhibition, Simmons Lab (AID 2283750)
Method in brief: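 Porcine thyroid microsomes (25 ug) in 200mM potassium phosphate, preincubated 30 s at 37C with compound (8 concentrations, 5 nM–87.5 uM) and 35mM guaiacol; 1mM H2O2 starts reaction. Absorbance change at 450nm over first 80 s; loss of signal versus DMSO, three replicates.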

[16] = read-out: solute carrier (SLC22A6), SLC22A6 (gene 9356); assay: LTEA_HepaRG_SLC22A6: Life Technologies and Expression Analysis (LTEA) Assay for solute carrier (SLC22A6) using HepaRG (AID 2283653; active means hit-call score of the fitted dose curve at least 0.9, where 1 is the maximum; inactive means score below 0.9); settings: mRNA level, 48 h; actives raise or lower the signal
Method in brief: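 HepaRG, human liver line; 48 h chemical exposure; 8-pt half-log series from 100 uM in 0.5% DMSO, duplicate wells. Readout: TaqMan qRT-PCR of SLC22A6 mRNA, housekeeping-normalised; bidirectional curve fit vs DMSO baseline.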

[17] = read-out: solute carrier (SLC10A1), SLC10A1 (gene 6554); assay: LTEA_HepaRG_SLC10A1: Life Technologies and Expression Analysis (LTEA) Assay for solute carrier (SLC10A1) using HepaRG (AID 2283657; active means hit-call score of the fitted dose curve at least 0.9, where 1 is the maximum; inactive means score below 0.9); settings: mRNA level, 48 h; actives raise or lower the signal
Method in brief: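 HepaRG, 48 h exposure, 8-pt half-log curve from 100 uM in 0.5% DMSO, duplicates. Read-out: TaqMan qRT-PCR of SLC10A1 mRNA, normalized to three housekeeping genes. Gain/loss fit vs DMSO baseline.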

[18] = read-out: matrix metalloproteinase-1 (MMP1), MMP1 (gene 4312); assay: LTEA_HepaRG_MMP1: Life Technologies and Expression Analysis (LTEA) Assay for matrix metalloproteinase-1 (MMP1) using HepaRG (AID 2283658; active means hit-call score of the fitted dose curve at least 0.9, where 1 is the maximum; inactive means score below 0.9); settings: mRNA level, 48 h; actives raise or lower the signal
Method in brief: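 MMP1 transcript read by TaqMan qRT-PCR (Fluidigm array) after 48 h chemical exposure of HepaRG cells in serum-free induction medium. Eight-point half-log series, top 100 uM, 0.5% DMSO vehicle. Bidirectional curve fit against DMSO baseline.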

[19] = ArunA_CellTiter_hNC: Viability Assessment in the ArunA Biomedical's Oris Neural Crest (hNC) Cell Migration Assay (AID 2283752)
Method in brief: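 After a 72 h chemical exposure, viability of hNC cells is read with CellTiter Aqueous One and fitted as signal loss relative to DMSO. Cells were seeded at 60,000/well on Matrigel and cultured 16 h at 37 C beforehand.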

Measured: AC50

N#CC(Br)(Br)C(N)=O
inactive: [1] | [2] | [3] | [4] | [5] | [6] | [7]

CCOC(=O)[C@]1(c2ccccc2)Oc2ccccc2[C@@H]1N
active: [5] 12.6 µM | [6] 36.6 µM | [11] 4.92 µM
inactive: [8] | [2] | [3] | [4] | [9] | [10] | [7]

CCCCCCCCn1sccc1=O
active: [11] 0.523 µM | [12] 43 µM | [13] 11.5 µM | [14] 22.4 µM | [7] 3.42 µM
inactive: [8] | [2] | [3] | [4] | [9]

CN(C)[C@@H]1C(=O)C(C(N)=O)=C(O)[C@@]2(O)C(=O)C3=C(O)c4c(O)cccc4[C@@](C)(O)[C@H]3C[C@@H]12
active: [5] 10.7 µM | [15] 117 µM
inactive: [8] | [2] | [3] | [4] | [9] | [6] | [7]

CN(C)c1ccc(C(=O)c2ccc(N(C)C)cc2)cc1
active: [2] 9.77 µM | [3] 30.1 µM | [5] 8.94 µM | [6] 43.8 µM | [11] 0.544 µM | [7] 32.1 µM
inactive: [1] | [4] | [9]

Cc1ccc(N)c(N)c1
active: [5] 1.68 µM | [11] 80.4 µM | [12] 18.9 µM | [13] 23.4 µM | [14] 22.7 µM
inactive: [8] | [2] | [3] | [4] | [9] | [6] | [7]

COc1cc(C=O)cc2c1[C@H](COC(N)=O)[C@]1(OC(C)=O)ON2C[C@H]2[C@@H]1N2C(C)=O
active: [12] 0.00101 µM | [13] 0.0003 µM | [14] 0.000797 µM | [7] 23.4 µM
inactive: [8] | [2] | [3] | [4] | [9] | [11]

Cn1cc(-c2ccccc2)c(=O)c(-c2cccc(C(F)(F)F)c2)c1
active: [10] 41.1 µM | [11] 57 µM | [12] 0.0803 µM
inactive: [8] | [2] | [3] | [4] | [9] | [13] | [14] | [7]

CCC[CH2][Sn]([Cl])([CH2]CCC)[CH2]CCC
inactive: [8] | [2] | [3] | [4] | [9]
active: [11] 0.0309 µM | [12] 0.519 µM | [13] 0.546 µM | [14] 0.497 µM | [7] 0.317 µM

CNC(=O)Oc1cccc2c1OC(C)(C)C2
active: [4] 12.6 µM
inactive: [8] | [2] | [3] | [9] | [10] | [12] | [13] | [14] | [7]

Nc1ccc(Cl)cc1N
inactive: [8] | [2] | [16] | [3] | [4] | [6] | [10]
active: [17] 20.9 µM | [18] 50 µM | [5] 13.1 µM | [11] 15 µM | [7] 44.8 µM

O=[N+]([O-])c1ccc(Oc2ccc(Cl)cc2Cl)cc1
inactive: [1] | [3] | [4] | [7]
active: [11] 7.79 µM | [12] 68.7 µM | [13] 29.8 µM | [14] 50 µM

CCC(C)c1ccc(O)cc1 (stereo not drawn)
inactive: [1] | [2] | [3] | [4] | [9] | [10] | [7]
active: [5] 2.88 µM | [6] 43.8 µM | [11] 60.3 µM

O=P(OCCCl)(OCCCl)OCCCl
inactive: [1] | [8] | [3] | [4] | [12] | [13] | [7] | [19]

CO[C@@H]1[C@H](OC(=O)NC(=O)CCl)CC[C@]2(CO2)[C@H]1[C@@]1(C)O[C@@H]1CC=C(C)C
active: [17] 0.389 µM | [12] 0.0844 µM | [13] 0.039 µM | [14] 0.0656 µM | [19] 1.63 nM and 120 nM
not listed: [8] | [10] | [15]
inactive: all other assays above

Brc1ccc(Oc2ccccc2)cc1
inactive: [8] | [2] | [3] | [4] | [9] | [10] | [12] | [13] | [14] | [7]
active: [11] 44.7 µM

ClCCOCCCl
inactive: [8] | [2] | [3] | [4] | [9] | [10] | [7]

CCNS(=O)(=O)C(F)(F)C(F)(F)C(F)(F)C(F)(F)C(F)(F)C(F)(F)C(F)(F)C(F)(F)F
active: [8] 46.8 µM | [11] 43.5 µM | [7] 31.2 µM
inactive: [2] | [9]

COC(=O)c1ccccc1N
inactive: [2] | [3] | [4] | [9] | [5] | [6] | [11] | [7]
